# The supplement of paper PMC12636033
# ± gives the standard deviation of the averaged measurements. The full ranking holds about 33,000 sequences; the median of “E-score (rank enrichment, -0.5 to 0.5)” is about -0.0043, and the highest 2% start at about 0.24. The sample holds the highest values, similar sequences and a random draw of the others, so the mix is not that of the screen.
# System: 2Sp-muMax20 (muMax20 with two 2,6-bis(methyl)pyridine Cys staples)
# Assay: PBM 8-mer E-score (E-score (rank enrichment, -0.5 to 0.5)); higher = stronger preferential binding
# Experimental: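 Protein binding microarray (universal PBM chip covering all 10-mers in fixed probe flanks) with chemically synthesized human Max(13-93) bHLH-LZ analogs (not full-length Max) bearing noncanonical residues (hArg, Tha, Aib, Nle at 65) and aromatic Cys staples. Read-out per 8-mer (and its reverse complement): E-score (rank-based enrichment, -0.5 to 0.5) and Z-score of median probe intensity.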
row,Sequence,PBM 8-mer E-score
1,ATATGAAA,0.219 ± 0.031
2,GACGAGCA,0.0874 ± 0.014
3,CTACAGCA,0.0474 ± 0.16
4,GGTCTCAC,0.0156 ± 0.0022
5,CGTAACGA,0.0392 ± 0.11
6,ATCTTATC,0.0505 ± 0.042
7,AGTAGAAT,0.286 ± 0.011
8,ATCATGAT,0.257 ± 0.011
9,GTAAATAC,0.0558 ± 0.018
10,CTATTCTA,0.227 ± 0.043
11,AATGAATT,0.179 ± 0.031
12,CTTAACAA,0.05 ± 0.067
13,GAGTGCGC,-0.0296 ± 0.0031
14,AACAATAC,0.263 ± 0.0036
15,GCCCGCCC,0.16 ± 0.039
16,GCTGACCA,-0.0567 ± 0.026
17,AATTATCC,0.0373 ± 0.0027
18,GACCCTTA,-0.0689 ± 0.0029
19,AACACACT,0.249 ± 0.0053
20,ACCAATCA,-0.0682 ± 0.088
21,AAGCATGT,0.208 ± 0.059
22,AGGACAAT,0.0666 ± 0.068
23,ATGTACCA,-0.0255 ± 0.13

row,Sequence,PBM 8-mer E-score
1,GAGGGTCC,-0.156 ± 0.027
2,AATGCTGA,0.11 ± 0.11
3,AACATGTC,0.143 ± 0.038
4,TACAGGTA,0.0603 ± 0.031
5,ATGCATAC,0.258 ± 0.12
6,CCGCTGGA,-0.157 ± 0.04
7,GTTAATCA,0.198 ± 0.048
8,CCCGGCGC,-0.17 ± 0.023
9,ACGTATAA,0.125 ± 0.024
10,AACAAATT,0.265 ± 0.0042
11,ATTACCCC,0.169 ± 0.065
12,ATTAATGA,0.276 ± 0.074
13,CTGTTTAC,0.0257 ± 0.014
14,GTACTAAC,0.127 ± 0.038
15,CACACGCA,0.0795 ± 0.072
16,AGCCACGG,-0.2315 ± 0.00033
17,TAAATGTA,0.281 ± 0.054
18,TAGCCCCA,0.324 ± 0.022
19,CGCTTTAG,0.0627 ± 0.011
20,AATGTGAA,0.154 ± 0.12
21,AATAATGG,0.126 ± 0.043
22,AATTATAG,0.148 ± 0.082
23,ACCCACGC,0.138 ± 0.023

row,Sequence,PBM 8-mer E-score
1,AGCACATG,0.263 ± 0.026
2,CGAGGAAG,-0.0173 ± 0.064
3,GATGCGTA,0.12 ± 0.027
4,CCGTGGAC,-0.2957 ± 0.0024
5,CCATGTAA,0.122 ± 0.09
6,AGGTTTAC,-0.222 ± 0.071
7,ATAATGTC,0.0928 ± 0.013
8,ATTCGACA,-0.0611 ± 0.091
9,ACCTCCAG,-0.161 ± 0.079
10,ACAGTGGC,-0.0719 ± 0.054
11,GATCGGTA,0.0193 ± 0.038
12,CATGCATG,0.382 ± 0.024
13,GTTATAAA,0.154 ± 0.051
14,ATAACAAC,0.0625 ± 0.012
15,CGCCCCAA,0.3051 ± 0.0025
16,CACGTGCC,0.405 ± 0.0045
17,GGTAATTA,0.147 ± 0.011
18,CGTATACG,0.279 ± 0.086
19,AATGTGGC,0.124 ± 0.005
20,CGCCTTCA,-0.00719 ± 0.17
21,GTCTCGTA,-0.016 ± 0.023
22,ATGCGCAT,0.335 ± 0.061
23,GACGACTA,0.138 ± 0.051

row,Sequence,PBM 8-mer E-score
1,CCGCCCCC,-0.261 ± 0.11
2,ATGGTCAG,0.122 ± 0.043
3,AAGAAGCT,-0.12 ± 0.0019
4,CGGTTCGA,-0.0332 ± 0.043
5,CAATAGTC,-0.0201 ± 0.017
6,AAGCATGA,0.0552 ± 0.075
7,GAAATTTC,0.114 ± 0.052
8,ATAAGGTA,0.164 ± 0.031
9,GCCATGTA,0.0368 ± 0.0029
10,ATATATTG,0.221 ± 0.0031
11,CATCCAAC,0.124 ± 0.056
12,AAGCTTAA,-0.0812 ± 0.033
13,AGTAATGG,0.122 ± 0.043
14,TGCCCCCA,-0.0389 ± 0.018
15,ATCCTCGG,-0.136 ± 0.022
16,ACATATGG,0.0892 ± 0.04
17,CTCCTGCC,0.0184 ± 0.066
18,CGATGACC,-0.245 ± 0.045
19,GGCGCTAA,-0.136 ± 0.035
20,GTATATAA,0.125 ± 0.0038
21,CAAGCCAC,-0.143 ± 0.044
22,CTTTCCCA,-0.0651 ± 0.061
23,TCCCTTCA,0.107 ± 0.057

row,Sequence,PBM 8-mer E-score
1,ACATGTCG,0.164 ± 0.071
2,ATGTATCC,-0.111 ± 0.0078
3,ACCCCATG,0.297 ± 0.047
4,ATATATAT,0.116 ± 0.091
5,ACCCCACT,0.183 ± 0.027
6,AACGTCAT,0.0419 ± 0.012
7,CCCTGGGA,-0.29 ± 0.01
8,GGACGTGA,-0.181 ± 0.05
9,AAGACCCC,0.0259 ± 0.047
10,AACATTAC,0.169 ± 0.003
11,ATTATGTC,-0.0254 ± 0.039
12,ATCAAGCA,-0.065 ± 0.053
13,ACGTGTAA,0.173 ± 0.072
14,TATATAGA,0.166 ± 0.025
15,ACAATTGG,0.0427 ± 0.02
16,ATGATGTA,0.131 ± 0.049
17,ATATTAGG,0.297 ± 0.029
18,CGTTTATC,-0.0397 ± 0.011
19,AAAGTATT,0.223 ± 0.0032
20,ATGTTTAC,0.243 ± 0.073
21,ATAATTAC,0.297 ± 0.044
